Test results reported in the supplement of paper PMC6555819.

Legend:
Experiment in all cases: PBM binding z-score (relative to random genomic background probes); higher = stronger binding; sequences stand for … in GC…GCGATTGACAGCGTAGAATGAAGG
[1] = test system: FXR:RXRa (NR concentration 270 nM, RXRa partner concentration 90 nM)
How it was run: (§1)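 Regression normalization was applied to scanned fluorescence from custom Agilent 4×180K protein-binding microarrays. Before scanning, arrays were incubated 1 h with ligand-free nuclear receptor dimers, and binding was detected with antibodies against each partner (one per run). Binding z-scores use the random background probes as reference.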

[2] = test system: LXRa:RXRa (NR concentration 270 nM, RXRa partner concentration 90 nM)
How it was run: as §1

[3] = test system: LXRa homodimer (NR concentration 270 nM)
How it was run: as §1

[4] = test system: LXRb:RXRa (NR concentration 270 nM, RXRa partner concentration 90 nM)
How it was run: as §1

[5] = test system: LXRb homodimer (NR concentration 270 nM)
How it was run: as §1

[6] = test system: PPARa:RXRa (NR concentration 270 nM, RXRa partner concentration 90 nM)
How it was run: as §1

[7] = test system: PPARg:RXRa (NR concentration 180 nM, RXRa partner concentration 90 nM)
How it was run: as §1

[8] = test system: PPARg:RXRa 270nM:90nM, anti-RXR (NR concentration 270 nM, RXRa partner concentration 90 nM)
How it was run: as §1

[9] = test system: PPARg:RXRa 30nM:10nM, anti-RXR (NR concentration 30 nM, RXRa partner concentration 10 nM)
How it was run: as §1

[10] = test system: PPARg:RXRa 90nM:30nM, anti-RXR (NR concentration 90 nM, RXRa partner concentration 30 nM)
How it was run: as §1

[11] = test system: PPARg:RXRa DBDmut IVT, anti-RXR (DBD mutation: RXRa K156A/R161A, NR concentration 270 nM, RXRa partner concentration 90 nM)
How it was run: as §1

[12] = test system: PPARg:RXRa IVT, anti-PPARg (NR concentration 270 nM, RXRa partner concentration 90 nM)
How it was run: as §1

[13] = test system: PPARg DBDmut:RXRa IVT, anti-PPARg (DBD mutation: PPARg1 K132A/R137A, NR concentration 270 nM, RXRa partner concentration 90 nM)
How it was run: as §1

[14] = test system: PPARg DBDmut IVT, anti-PPARg (DBD mutation: PPARg1 K132A/R137A, NR concentration 270 nM)
How it was run: as §1

[15] = test system: PPARg homodimer (NR concentration 180 nM)
How it was run: as §1

[16] = test system: PXR:RXRa (NR concentration 270 nM, RXRa partner concentration 90 nM)
How it was run: as §1

[17] = test system: PXR homodimer (NR concentration 270 nM)
How it was run: as §1

[18] = test system: RARa:RXR (NR concentration 270 nM, RXRa partner concentration 90 nM)
How it was run: as §1

[19] = test system: RARa homodimer (NR concentration 270 nM)
How it was run: as §1

[20] = test system: RARb:RXRa (NR concentration 270 nM, RXRa partner concentration 90 nM)
How it was run: as §1

| Sequence | PBM binding z-score [1] | PBM binding z-score [2] | PBM binding z-score [3] | PBM binding z-score [4] | PBM binding z-score [5] | PBM binding z-score [6] | PBM binding z-score [7] | PBM binding z-score [8] | PBM binding z-score [9] | PBM binding z-score [10] | PBM binding z-score [11] | PBM binding z-score [12] | PBM binding z-score [13] | PBM binding z-score [14] | PBM binding z-score [15] | PBM binding z-score [16] | PBM binding z-score [17] | PBM binding z-score [18] | PBM binding z-score [19] | PBM binding z-score [20] |
| --- | --- | --- | --- | --- | --- | --- | --- | --- | --- | --- | --- | --- | --- | --- | --- | --- | --- | --- | --- | --- |
| TCTAACAGGCCAGAGGGTCACTCAAGAGGTACGG | 1.24 | 1.31 | -0.315 | 1.47 | -0.439 | 2.54 | 1.41 | 2.62 | 3.2 | 2.71 | 1.73 | 0.466 | -0.318 | -0.0122 | 1.11 | 1.86 | -0.0848 | 2.6 | -0.0287 | 2.27 |
| CCTACTGGGCCAACGTCATTGATCAGTCAAAGCA | -0.18 | -0.496 | -0.262 | -0.492 | -0.8 | 0.419 | 0.876 | 0.556 | -0.362 | 0.3 | 3.87 | 4 | -0.653 | -0.52 | 0.534 | -0.583 | -0.509 | 0.0251 | -0.369 | -0.00134 |
| CGTCAAGGTTCAAGGTAACGTAACAGAAAGCAGC | 4.59 | 3.3 | 0.601 | 2.06 | -0.166 | 3.56 | 2.25 | 2.63 | 0.331 | 1.55 | -0.0787 | 0.903 | -0.883 | -0.847 | 1.12 | 1.87 | 0.422 | 2.3 | -0.0336 | 3.24 |
| TGAATGAGGATATAAGATCAGGGAACGTTGCAAA | 0.013 | -0.248 | -0.305 | -0.404 | -0.253 | -0.127 | 0.623 | 0.286 | 0.757 | 0.775 | -0.556 | 0.057 | 0.56 | 0.888 | 0.688 | -0.114 | 0.099 | 0.0893 | 0.416 | -0.402 |
| ACTATTAGTTGACTCAGGGCAACCGATACGACGC | 0.117 | 0.225 | 0.326 | 0.195 | 0.862 | 0.023 | 0.893 | 0.163 | 0.201 | 0.123 | 0.402 | 0.739 | 1.01 | 1.08 | 0.52 | 0.329 | 0.569 | 0.544 | 0.791 | 0.893 |
| AGAACGAGGGCAATGAGTTGATTGCACGGGTGGC | 0.165 | 0.157 | -0.593 | -0.398 | -0.715 | 1.23 | 1.15 | 0.624 | -0.179 | 0.252 | 3.14 | 2.43 | 0.337 | -0.0138 | -0.0601 | 1.65 | 6.35 | 0.166 | -0.231 | 1.89 |
| ATATATAGGTTAAGGGTCATTCAGGTTGGTTCGC | 5.73 | 5.29 | 4.07 | 4.88 | 1.86 | 6.8 | 11.9 | 9.9 | 10.7 | 11.7 | 7.29 | 7.49 | 2.46 | 2.9 | 4.36 | 5.67 | 3.53 | 6.57 | 3.52 | 3.92 |
| TAGCCTAGGTTAGATCGGGCCAGTATACGCTATA | 0.436 | -0.519 | -0.629 | -0.408 | -0.862 | -0.226 | 0.102 | -0.562 | -0.333 | -0.187 | -0.639 | 0.069 | -0.497 | -0.751 | -0.958 | -0.294 | -0.619 | 0.00533 | -0.589 | 0.0949 |
| TCTTGTAGATCAGGCAGGTTAAGAAAGCCTGAGT | 0.09 | 0.00615 | -0.308 | 0.209 | -0.455 | 0.43 | -0.505 | 0.864 | 2.52 | 1.62 | 1.29 | -0.151 | 0.127 | -0.335 | -0.356 | 0.175 | -0.218 | 0.0754 | 0.0377 | 0.0689 |
| CGAACTAGGTCAAGGACAGTGGATCTCCGCACGC | 3.06 | 1.85 | -0.0741 | 1.23 | -0.565 | 4.31 | 6.9 | 6.1 | 3.35 | 5.72 | 8.19 | 7.79 | 1.43 | 0.272 | 0.876 | 0.906 | -0.161 | 1.62 | 0.0729 | 3.84 |
| AATACAGGGTCTTCGTAGGCCAGAGTACGCACAG | -0.0491 | 0.0766 | -0.419 | -0.205 | -0.311 | 0.156 | 0.75 | 0.174 | 0.334 | 0.137 | 0.0875 | 0.764 | 0.236 | 0.68 | -0.584 | -0.0215 | -0.304 | 0.585 | 0.404 | 0.544 |
| CCTAGCAGGCCGGGGTCACTCAAGCATTTCGCTT | 4.66 | 3.63 | -0.0184 | 3.88 | -0.234 | 4.93 | 2.5 | 3.86 | 0.906 | 2.54 | 0.19 | 1.7 | -1.3 | -0.709 | 1.87 | 5.35 | 0.474 | 5.98 | 0.348 | 3.53 |
| CGAATTAGGTCATTGACAGGACAGTGAATAGTAA | 4.67 | 3.39 | 0.61 | 2.55 | 0.269 | 4.89 | 6.83 | 6.02 | 3.62 | 5.68 | 8.21 | 7.99 | 4.24 | 2.12 | 2.32 | 1.77 | 0.55 | 2.57 | 0.994 | 3.73 |
| CGAACTAGGACAAGGACAGTGAATCTCCGCACGC | 0.182 | -0.241 | -0.152 | -0.655 | -0.538 | 0.455 | 1.22 | 0.612 | -0.234 | 0.216 | 5.04 | 3.15 | 0.0656 | 0.471 | 0.000634 | -0.249 | -0.177 | 0.0939 | -0.389 | 0.708 |
| TCAGACAGGTGAAGGTGACTCAGGTACGCAGTCG | 0.795 | 0.409 | -0.133 | 0.864 | 0.128 | 1.58 | 0.781 | 2.13 | 3.51 | 2.83 | 2.42 | 1.7 | 0.953 | 0.0936 | 0.74 | 0.711 | 0.325 | 0.812 | -0.0576 | 1.62 |
